Test results published in PubChem BioAssay AID1159580 (chemical genetic matrix, 2015).
Values joined by “and” are separate entries in the source; they are usually repeats but may differ in a detail not shown here. Equal entries are not always repeated. Hit rate of the full screen: of about 5,500 compounds, about 2,000 (36%) were called active. Not shown: some 18% with an inconclusive outcome. Rule as the data show it: active = normalized growth mostly below about 0.91 (no sharp cut-off); inconclusive = no clear call, values can overlap the other calls; inactive = mostly above about 0.92. The list shows a part of the results.

Test: chemical genetic growth profiling, strain panel (AID 1159580);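 also: tested at 20 µM; growth read once vehicle control cultures reached saturation at 30 °C; 1 = growth at the plate median or of vehicle wells; lower values mean less growth of the strain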
Conditions: S. cerevisiae deletion strains, growth OD

Measured: normalized growth

O=C1O[C@@H](CO)[C@H](O)[C@@H](O)[C@@H]1O
inactive: locus YAL021C, strain ccr4, stronger effect = lower value 0.997 | locus YAL026C, strain drs2, stronger effect = lower value 1.03 | locus YAL030W, strain snc1, stronger effect = lower value 1.01 | locus YBL061C, strain skt5, stronger effect = lower value 1.03 | locus YBR009C, strain hhf1, stronger effect = lower value 1.01 | locus YBR021W, strain FUR4, stronger effect = lower value 0.999 | locus YBR023C, strain chs3, stronger effect = lower value 1.02 | locus YBR171W, strain sec66, stronger effect = lower value 1.03 | locus YBR229C, strain ROT2, stronger effect = lower value 1 | locus YBR231C, strain swc5, stronger effect = lower value 1.08 | locus YBR279W, strain paf1, stronger effect = lower value 1.01 | locus YCL011C, strain gbp2, stronger effect = lower value 1.02 | locus YCL016C, strain dcc1, stronger effect = lower value 1.01 | locus YCL029C, strain bik1, stronger effect = lower value 0.99 | locus YCL061C, strain MRC1, stronger effect = lower value 1.01 | locus YCL069W, strain vba3, stronger effect = lower value 1.03 | locus YCR088W, strain abp1, stronger effect = lower value 1.02 | locus YDL005C, strain med2, stronger effect = lower value 1.03 | locus YDL035C, strain GPR1, stronger effect = lower value 1.01 | locus YDL040C, strain nat1, stronger effect = lower value 1.03 | locus YDL074C, strain BRE1, stronger effect = lower value 0.974 | locus YDL101C, strain DUN1, stronger effect = lower value 1.01 | locus YDL134C, strain PPH21, stronger effect = lower value 1.01 | locus YDL185W, strain tfp1, stronger effect = lower value 1 | locus YDL192W, strain arf1, stronger effect = lower value 1.01 | locus YDR001C, strain nth1, stronger effect = lower value 1.03 | locus YDR069C, strain doa4, stronger effect = lower value 1.02 | locus YDR101C, strain arx1, stronger effect = lower value 0.946 | locus YDR137W, strain rgp1, stronger effect = lower value 1.04 | locus YDR150W, strain NUM1, stronger effect = lower value 1 | locus YDR159W, strain sac3, stronger effect = lower value 1 | locus YDR162C, strain NBP2, stronger effect = lower value 1.02 | locus YDR195W, strain ref2 0.99 | locus YDR297W, strain sur2, stronger effect = lower value 1.02 | locus YDR318W, strain mcm21, stronger effect = lower value 1.01 | locus YDR334W, strain swr1, stronger effect = lower value 1.03 | locus YDR335W, strain msn5, stronger effect = lower value 1.01 | locus YDR388W, stronger effect = lower value 1.01 | locus YDR392W, strain spt3, stronger effect = lower value 1.06 | locus YDR502C, strain sam2, stronger effect = lower value 1 | locus YEL003W, strain gim4, stronger effect = lower value 1.02 | locus YEL037C, strain rad23, stronger effect = lower value 1.01 | locus YEL061C, strain CIN8 (second series), stronger effect = lower value 1.03 | locus YEL061C, strain CIN8, stronger effect = lower value 1 | locus YER015W, strain faa2, stronger effect = lower value 1.02 | locus YER016W, strain bim1, stronger effect = lower value 1.03 | locus YER110C, stronger effect = lower value 1.01 | locus YER111C, strain swi4, stronger effect = lower value 1.01 | locus YER155C, strain BEM2 (second series), stronger effect = lower value 1.06 | locus YER155C, strain BEM2, stronger effect = lower value 1.01 | locus YER167W, strain BCK2, stronger effect = lower value 1.01 | locus YFR010W, strain ubp6, stronger effect = lower value 1.01 | locus YGL078C, strain dbp3, stronger effect = lower value 1.01 | locus YGL086W, strain mad1, stronger effect = lower value 0.983 | locus YGL167C, strain pmr1, stronger effect = lower value 1.02 | locus YGL173C, strain kem1, stronger effect = lower value 1.05 | locus YGL227W, strain vid30, stronger effect = lower value 1.03 | locus YGL240W, strain doc1, stronger effect = lower value 1.04 | locus YGL248W, strain PDE1, stronger effect = lower value 0.996 | locus YGL253W, strain hxk2, stronger effect = lower value 1.03 | locus YGR135W, strain pre9, stronger effect = lower value 1.05 | locus YGR229C, strain SMI1, stronger effect = lower value 0.997 | locus YGR252W, strain gcn5, stronger effect = lower value 1.06 | locus YHR013C, strain ard1, stronger effect = lower value 1.08 | locus YHR027C, strain rpn1, stronger effect = lower value 1.02 | locus YHR030C, strain SLT2, stronger effect = lower value 1 and 0.985 | locus YHR079C, strain IRE1 (second series), stronger effect = lower value 1 | locus YHR079C, strain IRE1, stronger effect = lower value 0.979 | locus YHR094C, strain hxt1, stronger effect = lower value 1.01 | locus YHR129C, strain ARP1, stronger effect = lower value 1.02 | locus YHR142W, strain chs7, stronger effect = lower value 1.02 | locus YHR200W, strain rpn10, stronger effect = lower value 0.998 | locus YIL066C, strain RNR3, stronger effect = lower value 1 | locus YIL073C, strain SPO22, stronger effect = lower value 1.05 | locus YIL125W, strain kgd1, stronger effect = lower value 0.999 | locus YIR030C, strain dcg1, stronger effect = lower value 1 | locus YJL092W, strain hpr5, stronger effect = lower value 1.01 | locus YJL095W, strain BCK1 (second series), stronger effect = lower value 1.02 | locus YJL095W, strain BCK1, stronger effect = lower value 1 and 0.979 | locus YJL115W, strain asf1, stronger effect = lower value 1.02 | locus YJL129C, strain trk1, stronger effect = lower value 1.02 | locus YJL134W, strain LCB3, stronger effect = lower value 1.01 | locus YJL154C, strain vps35, stronger effect = lower value 1.02 | locus YJL164C, strain tpk1, stronger effect = lower value 1.01 | locus YJL166W, strain qcr8, stronger effect = lower value 1.02 | locus YJL168C, strain set2, stronger effect = lower value 0.997 | locus YJL187C, strain SWE1 (second series), stronger effect = lower value 0.989 | locus YJL187C, strain SWE1, stronger effect = lower value 1.02 | locus YJR043C, strain POL32, stronger effect = lower value 0.99
